The results in this text go back to PubChem BioAssay (NCI).

The panel holds about 79,000 compounds, 15% with a hit somewhere; the sample as a whole holds those more often. Unmarked numbers belong to inactive results. The source made the active and inactive calls. No stated cut-off is given here; in the data, active means growth inhibition above about 70%; inactive means the rest.

A short description of the test: NCI Yeast Anticancer Drug Screen. Data for the mlh1 rad18 strain (AID 175). The note with it: S. cerevisiae mlh1 rad18 strain growth inhibition; at 5.0 µM (retest, dose inferred, filed as 0.5); hits give high values. In short, it runs like this:
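Steps: expose repair-defective yeast to compound; measure growth; express inhibition against vehicle-treated controls.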
For `C/C(=N\NC(=S)SCc1ccccc1)c1ccccn1`, the growth inhibition was -12%.

As for `CC[C@@]1(O)C(=O)OCc2c1cc1n(c2=O)Cc2cc3c(N)cccc3nc2-1`, the growth inhibition is -6%.

As to `CN(C)c1ccc(Sc2ccc3nc(N)nc(N)c3c2)cc1`, the growth inhibition was 34%.

As to `CC(=O)OCCOCNC(=S)N/N=C(\C)c1cnccn1`, the growth inhibition was -29%.

In the case of `COc1ccc(C2c3cc4c(cc3OC(C)(O)C2C)OCO4)c(OC)c1` (configuration not stated), the growth inhibition was -6%.

Regarding `COc1cc(C2SCC(=O)N2c2ccc(-c3ccc(-n4c(-c5ccccc5)nc5ccccc5c4=O)cc3)cc2)cc(OC)c1OC` (configuration not stated), the growth inhibition was 6%.

For `COc1ccc(Br)c(C(=O)Sc2nnnn2-c2cccc(Cl)c2)c1`, the growth inhibition is 47%.

On to `O=C(NNc1ccnc2cc(Cl)ccc12)/C(=C\c1ccccc1Cl)NC(=O)c1ccccc1`, for which the growth inhibition is -13%.

Turning to `CSC(=S)Nc1cccc(C)n1`, the growth inhibition was 55%.

In the case of `O=C(/C=C\c1ccc(Cl)cc1Cl)c1cccs1`, the growth inhibition is 27%.

Take `COc1ccc(-c2cn(-c3ccc(I)cc3)c3ncnc(N)c23)cc1`: the growth inhibition was 4%.

Turning to `CN(C)c1ccc(C(C#N)=C(C#N)C#N)cc1`, the growth inhibition was -108%.

In the case of `COc1cc(/C=C2\CCc3ccccc3C2=O)cc(OC)c1OC`, the growth inhibition is -15%.

For `CC(C)/C(Cl)=N\OC(=O)Nc1cccc(Cl)c1`, the growth inhibition was -12%.

For the compound `CC1(C)[C@@H]2CC[C@]1(C)[C@H](OC(=O)CSC#N)C2`, the growth inhibition is 9%.

`NNC(=O)CCc1ccc2ccc3ccccc3c2c1`: the growth inhibition was -10%.

Turning to `C=CC(C)(O)CCC1C(=C)C(O)CC2C(C)(C)CCCC12C` (configuration not stated), the growth inhibition was 23%.

With `S=C(Nc1ccc(Cl)c(Cl)c1)SCc1ccc2c(c1)OCO2`, the growth inhibition was 90% (active).

In the case of `COc1cc(C2C3=C(COC3=O)Oc3cc4c(cc32)OCO4)ccc1O` (configuration not stated), the growth inhibition is 45%.

`S=C(Nc1ccc(Cl)cc1)SC1CCCCC1`: the growth inhibition is -2%.

For the compound `Nc1nc(-c2cccnc2)cc(-c2cc(-c3cccnc3)nc(N)n2)n1`, the growth inhibition was -15%.

As to `COC1=CC(=O)C2C(C1=O)C(c1ccc(Cl)cc1)[C@@H]2C` (some centres not stated), the growth inhibition was 23%.

Turning to `c1ccc(-c2nc3cccnc3s2)cc1`, the growth inhibition is -8%.

As for `O=[N+]([O-])c1cc(CCl)ccc1CCl`, the growth inhibition is 38%.

For `COc1ccc(/C=C2\SC(=S)N(/C=C/c3nc4ccccc4[nH]c3=O)C2=O)cc1OC`, the growth inhibition was -11%.

With `CCCN(CCC)CC(O)c1cc(-c2ccc(Cl)cc2)nc2c(C)c(Cl)ccc12` (configuration not stated), the growth inhibition was 27%.

In the case of `O=C(Nc1ccccc1)OCCc1ccc(Cl)c(Cl)c1`, the growth inhibition was 1%.

For `C#CCCCc1ccccc1`, the growth inhibition is 15%.

On to `CC(=O)Cc1ccc[cH-]1.[Fe+2].c1cc[cH-]c1`, for which the growth inhibition was 3%.

As for `Cc1cc(I)ccc1N`, the growth inhibition was 41%.

For `FC(F)(F)c1cc(NC(=S)N2c3ccccc3-n3cccc3C2c2cccnc2)cc(C(F)(F)F)c1` (configuration not stated), the growth inhibition was -7%.

Consider `CC(C)(CN1CCCCC1)C(=O)CC(SCCS(=O)(=O)O)c1ccc(Br)cc1` (configuration not stated), for which the growth inhibition is 3%.

With `C[Si](C)(C)CNC(=O)OCc1ccccc1`, the growth inhibition is -14%.

With `CC(C(=O)N1C(=O)N(C(=O)[C@H](C)C(O)c2ccccc2)[C@H](c2ccccc2)[C@H]1c1ccccc1)[C@@H](O)c1ccccc1` (some centres not stated), the growth inhibition was 7%.

In the case of `Oc1cccc2c(Cl)ccnc12`, the growth inhibition is 100% (active).

As to `O=C1C=CC(=C(c2ccccc2)c2ccccc2)c2ccccc21`, the growth inhibition was 69%.

Regarding `S=C(S)NN1CCOCC1`, the growth inhibition was 94% (active).
